PubChem BioAssay (NCATS)
“And” between values parts separate entries of the source, which are not always exact repeats. Equal entries are not always repeated. Inconclusive results are not listed. Entries that show only a call come without a potency. The source made the active and inactive calls. Unless noted, the call rests on the fitted dose curve.

Columns and labels:
[1] = target: Cytochrome P450 3A4 (Homo sapiens) (UniProt P08684); assay: qHTS Assay for Inhibitors and Substrates of Cytochrome P450 3A4 (AID 884; active means well fitted curve in the direction sought with a large enough effect; an effect the other way counts as inactive or inconclusive; further: series mostly up to about 57 µM; nearly all actives have a fitted effect of over 50% in size)
Outline: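 Luminescent readout of luciferin produced by CYP3A4 (20 nM) dealkylation of Luciferin-PPXE, 25 uM (its KM). NADPH-driven reaction ran 60 min at RT after 10 min compound preincubation; data scaled to 57 uM ketoconazole as 100% inhibition.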

[2] = MultiTox-Fluor Cytotoxicity Assay - LYMP1-002 - Dead Cells (AID 960; active means well fitted curve in the direction sought with a large enough effect; an effect the other way counts as inactive or inconclusive; further: nearly all actives have a fitted effect of over 60% in size)
Outline: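 Dead-cell fluorescence (Ex/Em 485/520) after 16 h compound exposure at 37 C of LYMP1-002 lymphoblastoid cells in complete medium; AC50 by Hill equation, with data scaled between DMSO and 15 uM tetraoctylammonium bromide.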

[3] = target: Estrogen receptor (Homo sapiens) (UniProt P03372); assay: qHTS assay for small molecule antagonists of estrogen receptor alpha signaling (AID 588513; active means well fitted curve in the direction sought with a large enough effect in the signal ratio, with a control signal flat, not every such curve was filed as active; the % refers to the signal ratio)
Outline: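 Antagonist-mode qHTS in ER-alpha-UAS-bla HEK 293 cells: compound titration, 0.5nM estradiol for 18 h, CCF4 fluorescence, Hill-derived IC50.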

[4] = target: Estrogen receptor (Homo sapiens) (UniProt P03372); assay: qHTS assay for small molecule agonists of estrogen receptor alpha signaling (AID 588514); further: nearly all actives have a fitted effect of over 70% in size
Outline: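 EC50 and efficacy came from Hill fits of beta-lactamase reporter signal (CCF4 dye, 2 h at room temperature) scaled between DMSO and 20 nM 17-beta-estradiol. Agonist mode: HEK293 ER-alpha-UAS-bla cells in charcoal/dextran-stripped serum medium, 18 h compound exposure at 37 C.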

[5] = target: Peroxisome proliferator-activated receptor gamma (Homo sapiens) (UniProt P37231); assay: qHTS assay for small molecule agonists of peroxisome proliferator-activated receptor gamma signaling (AID 588536; active means well fitted curve in the direction sought with a large enough effect in the signal ratio, with a control signal flat, not every such curve was filed as active; the % refers to the signal ratio)
Outline: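 Cells were plated and held 6–6.5 h at 37 C, then compounds were added as a titration series. After a further 16 h, CCF4 dye was loaded for 2 h at room temperature and emission at 460/530 nm recorded.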

[6] = target: Vitamin D3 receptor (Homo sapiens) (UniProt P11473); assay: qHTS assay for small molecule antagonists of vitamin D receptor signaling (AID 588541);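 further: receptor activated by calcitriol during compound treatment; series mostly up to about 77 µM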
Outline: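 VDR-UAS-bla HEK293T cells (2000/well, 2% charcoal-stripped FBS) were treated with titrated compounds plus 1-alpha,25-dihydroxyvitamin D3 (50 nM or 3 nM final) for 16 h at 37 C. CCF4 beta-lactamase fluorescence was read; Hill fits gave IC50.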

[7] = target: Vitamin D3 receptor (Homo sapiens) (UniProt P11473); assay: qHTS assay for small molecule agonists of vitamin D receptor signaling (AID 588543)
Outline: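 Measured: β-lactamase reporter activity (CCF4, 405 nm excitation, 460/530 nm emission) in HEK293T VDR-UAS-bla cells after 16 h compound exposure at 37 °C. Normalization against 50 nM 1α,25-dihydroxyvitamin D3 and DMSO; Hill-fit EC50.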

[8] = qHTS assay for small molecule agonists of retinoid X receptor alpha signaling (AID 588544); details: HEK293T RXRa-UAS-bla, beta-lactamase reporter, 18 h; 530 nm emission
[9] = target: Retinoic acid receptor RXR-alpha (Homo sapiens) (UniProt P19793); assay: as above
[10] = target: Thyroid hormone receptor beta (Homo sapiens) (UniProt P10828); assay: qHTS assay for small molecule agonists of thyroid hormone receptor beta signaling (AID 588545)
Outline: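 Cells (2500/well) were seeded, incubated 4 hrs at 37 C, dosed with a compound series, incubated 18 hrs, loaded with CCF4 dye for 2 hrs at RT, then read for fluorescence. Data were scaled between DMSO (0%) and 10 nM T3 (100%).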

[11] = target: Thyroid hormone receptor beta (Homo sapiens) (UniProt P10828); assay: qHTS assay for small molecule antagonists of thyroid hormone receptor beta signaling (AID 588547; active means well fitted inhibition curve with a large enough effect in the signal ratio, with a control signal flat, not every such curve was filed as active; the % refers to the signal ratio;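 further: cells stimulated with 0.4 nM T3 agonist during compound exposure; series mostly up to about 77 µM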); details: TR-UAS-bla HEK293, beta-lactamase ratio, antagonist mode, 18 h
Outline: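 TR-UAS-bla GripTite HEK293 cells in 2% charcoal/dextran FBS medium were preincubated 4 h at 37 C, given compound (0.59 nM to 92 uM) plus 0.4 nM T3 (final) for 18 h, then CCF4 for 2 h at RT; Hill fit gave IC50.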

[12] = qHTS assay for small molecule agonists of the antioxidant response element (ARE) signaling pathway (AID 651741; active means well fitted activation curve with a large enough effect in the signal ratio; the % refers to the signal ratio)
Outline: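 Reporter: beta-lactamase under ARE, stably in HepG2. Exposure: 16 h, 37 C, compounds delivered in DMSO by pin tool after 5 h cell preincubation. Readout: FRET substrate fluorescence after 2 h at RT.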

[13] = qHTS assay for small molecule activators of the p53 signaling pathway (AID 651743; active means well fitted activation curve with a large enough effect in the signal ratio, not every such curve was filed as active; the % refers to the signal ratio; further: series mostly up to about 92 µM); details: HCT-116 p53RE-bla, beta-lactamase FRET ratio, 16 h; activation: stronger effect = higher value
Outline: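 Agonist-mode quantitative HTS in HCT-116 cells carrying a p53-response-element beta-lactamase reporter; 16 h compound treatment at 37 C, then FRET substrate loading for 2 h at room temperature and fluorescence read.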

[14] = qHTS assay for small molecule disruptors of the mitochondrial membrane potential - 1 hr assay (AID 651754); further: nearly all actives have a fitted effect of over 35% in size
Outline: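 Mitochondrial potential in living HepG2 cells after 1 hr compound treatment at 37C was read with Mito-MPS dye added for a further 30 min. Red aggregate and green monomer fluorescence were measured; loss of potential leaves dye as cytoplasmic monomers.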

[15] = qHTS assay for small molecule agonists of the antioxidant response element (ARE) signaling pathway measured by Nrf2-dependant transcriptional activity (AID 720636; active means well fitted curve in the direction sought with a large enough effect in the repeat runs; an effect the other way counts as inactive or inconclusive)
Outline: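 Nrf2-dependent transcription read as ONE-Glo luciferase signal from ARE-luc HepG2 reporter cells after 16 hr compound treatment at 37 C, 5% CO2, in assay medium with 1% dialyzed FBS.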

[16] = target: Nuclear receptor subfamily 1 group I member 2 (Rattus norvegicus) (UniProt Q9R1A7); assay: qHTS assay for small molecule activators of the rat pregnane X receptor (rPXR) signaling pathway (AID 651751; call rule not given here); details: rPXR reporter cells, luciferase (One-Glo), 24 h
[17] = target: Nuclear receptor ROR-gamma (Homo sapiens) (UniProt P51449); assay: qHTS assay for small molecule antagonists of the retinoid-related orphan receptor gamma (ROR-gamma) signaling pathway (AID 651802; active means well fitted curve in the direction sought with a large enough effect; an effect the other way counts as inactive or inconclusive;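 further: CHO cells with doxycycline-induced ROR-gamma expression; luciferase reporter luminescence driven by ROR response element; series mostly up to about 92 µM; nearly all actives have a fitted effect of over 60% in size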)
Outline: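 Luminescence (One-Glo, 30 min RT) measured 16 h after compound addition and doxycycline induction at 37C. Reporter: RORE-luciferase under TET-inducible ROR-gamma in CHO cells.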

[18] = qHTS assay for small molecule activators of the human pregnane X receptor (PXR) signaling pathway (AID 720659; call rule not given here)
[19] = target: Glucocorticoid receptor (Homo sapiens) (UniProt P04150); assay: qHTS assay for small molecule agonists of glucocorticoid receptor signaling (AID 588532; active means well fitted curve in the direction sought with a large enough effect in the signal ratio, with a control signal flat; the % refers to the signal ratio); details: HeLa MMTV-bla, beta-lactamase ratio, agonist, 18 h; stronger effect = higher value; percent of dexamethasone control, DMSO zero
Outline: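 Stimulation of a glucocorticoid response element-driven beta-lactamase gene was measured in HeLa cells. Responses were scaled between DMSO basal and 0.1 uM dexamethasone, then fitted for half-maximal stimulation.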

[20] = target: Glucocorticoid receptor (Homo sapiens) (UniProt P04150); assay: qHTS assay for small molecule antagonists of glucocorticoid receptor signaling (AID 588533; active means well fitted inhibition curve with a large enough effect in the signal ratio, with a control signal flat, not every such curve was filed as active; the % refers to the signal ratio;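 further: cells stimulated with 2 nM dexamethasone as agonist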)
Outline: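 Antagonist-mode qHTS: compound titrations added to GRE-bla HeLa cells, then dexamethasone 2 nM final; 18 h, 37 C. CCF4 FRET fluorescence normalized to dexamethasone and DMSO; IC50 from Hill fit.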

Chain of Estrogen receptor (Homo sapiens) (P03372 whole entry, looked up): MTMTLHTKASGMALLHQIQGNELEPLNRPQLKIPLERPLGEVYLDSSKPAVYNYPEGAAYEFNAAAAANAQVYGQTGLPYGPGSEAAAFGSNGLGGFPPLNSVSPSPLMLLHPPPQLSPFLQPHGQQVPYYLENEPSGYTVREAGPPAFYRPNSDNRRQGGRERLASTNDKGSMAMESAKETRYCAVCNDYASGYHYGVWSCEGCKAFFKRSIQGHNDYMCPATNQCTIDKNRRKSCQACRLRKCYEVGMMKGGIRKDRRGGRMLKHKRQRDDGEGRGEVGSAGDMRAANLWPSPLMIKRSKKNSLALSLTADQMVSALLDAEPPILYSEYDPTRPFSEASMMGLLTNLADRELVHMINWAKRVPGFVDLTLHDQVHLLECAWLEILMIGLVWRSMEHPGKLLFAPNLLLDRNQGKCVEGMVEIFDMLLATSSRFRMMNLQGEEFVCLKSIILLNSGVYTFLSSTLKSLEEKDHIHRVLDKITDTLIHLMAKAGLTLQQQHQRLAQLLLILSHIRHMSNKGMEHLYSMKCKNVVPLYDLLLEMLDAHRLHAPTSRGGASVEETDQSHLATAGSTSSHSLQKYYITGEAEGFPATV
Chain of Glucocorticoid receptor (Homo sapiens) (P04150 whole entry, looked up): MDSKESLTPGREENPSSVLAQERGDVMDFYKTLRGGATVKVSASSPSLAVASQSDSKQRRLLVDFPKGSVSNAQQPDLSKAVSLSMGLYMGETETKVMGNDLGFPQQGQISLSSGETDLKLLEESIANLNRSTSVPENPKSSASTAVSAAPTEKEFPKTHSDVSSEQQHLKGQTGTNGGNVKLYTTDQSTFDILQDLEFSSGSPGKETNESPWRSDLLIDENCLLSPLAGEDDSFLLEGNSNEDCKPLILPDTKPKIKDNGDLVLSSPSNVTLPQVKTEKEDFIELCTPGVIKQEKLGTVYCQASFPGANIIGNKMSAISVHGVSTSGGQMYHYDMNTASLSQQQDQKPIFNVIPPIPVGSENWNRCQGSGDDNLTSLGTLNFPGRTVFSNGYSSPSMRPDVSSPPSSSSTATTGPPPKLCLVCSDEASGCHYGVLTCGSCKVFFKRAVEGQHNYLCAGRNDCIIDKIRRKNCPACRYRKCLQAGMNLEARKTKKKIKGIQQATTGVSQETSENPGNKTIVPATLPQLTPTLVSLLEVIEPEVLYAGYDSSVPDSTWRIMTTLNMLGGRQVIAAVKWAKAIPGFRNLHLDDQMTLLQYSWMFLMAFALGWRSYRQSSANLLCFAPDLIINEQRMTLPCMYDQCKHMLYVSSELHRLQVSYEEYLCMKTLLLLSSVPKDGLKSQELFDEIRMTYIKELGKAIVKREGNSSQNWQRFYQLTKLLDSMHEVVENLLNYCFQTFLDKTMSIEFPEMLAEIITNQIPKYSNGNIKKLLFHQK
Chain of Nuclear receptor subfamily 1 group I member 2 (Rattus norvegicus) (Q9R1A7 whole entry, looked up): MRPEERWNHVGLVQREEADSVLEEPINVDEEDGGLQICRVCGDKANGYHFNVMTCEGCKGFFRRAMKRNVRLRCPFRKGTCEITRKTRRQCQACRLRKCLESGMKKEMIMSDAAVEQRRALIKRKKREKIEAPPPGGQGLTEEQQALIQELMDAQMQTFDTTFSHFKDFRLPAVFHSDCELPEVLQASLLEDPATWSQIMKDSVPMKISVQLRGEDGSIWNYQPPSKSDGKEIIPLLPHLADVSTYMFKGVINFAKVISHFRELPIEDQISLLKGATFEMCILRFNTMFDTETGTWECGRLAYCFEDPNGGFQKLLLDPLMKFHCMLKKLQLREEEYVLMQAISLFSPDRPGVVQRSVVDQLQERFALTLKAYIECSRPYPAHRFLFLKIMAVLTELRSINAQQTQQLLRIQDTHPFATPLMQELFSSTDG
Chain of Cytochrome P450 3A4 (Homo sapiens) (P08684 whole entry, looked up): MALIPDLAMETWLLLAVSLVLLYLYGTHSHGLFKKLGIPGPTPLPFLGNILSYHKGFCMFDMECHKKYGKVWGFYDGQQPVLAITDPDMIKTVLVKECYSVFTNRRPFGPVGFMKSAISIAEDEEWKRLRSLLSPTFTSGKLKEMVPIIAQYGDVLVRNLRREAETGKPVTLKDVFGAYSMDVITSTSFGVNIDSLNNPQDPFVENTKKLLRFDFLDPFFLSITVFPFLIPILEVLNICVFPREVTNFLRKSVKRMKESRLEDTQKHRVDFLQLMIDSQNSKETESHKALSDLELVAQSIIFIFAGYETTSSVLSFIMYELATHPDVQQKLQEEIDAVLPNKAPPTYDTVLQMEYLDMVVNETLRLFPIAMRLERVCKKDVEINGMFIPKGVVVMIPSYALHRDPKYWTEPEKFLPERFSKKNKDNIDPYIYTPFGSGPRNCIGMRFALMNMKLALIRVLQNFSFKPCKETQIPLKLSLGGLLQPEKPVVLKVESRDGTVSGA
Chain of Nuclear receptor ROR-gamma (Homo sapiens) (P51449 whole entry, looked up): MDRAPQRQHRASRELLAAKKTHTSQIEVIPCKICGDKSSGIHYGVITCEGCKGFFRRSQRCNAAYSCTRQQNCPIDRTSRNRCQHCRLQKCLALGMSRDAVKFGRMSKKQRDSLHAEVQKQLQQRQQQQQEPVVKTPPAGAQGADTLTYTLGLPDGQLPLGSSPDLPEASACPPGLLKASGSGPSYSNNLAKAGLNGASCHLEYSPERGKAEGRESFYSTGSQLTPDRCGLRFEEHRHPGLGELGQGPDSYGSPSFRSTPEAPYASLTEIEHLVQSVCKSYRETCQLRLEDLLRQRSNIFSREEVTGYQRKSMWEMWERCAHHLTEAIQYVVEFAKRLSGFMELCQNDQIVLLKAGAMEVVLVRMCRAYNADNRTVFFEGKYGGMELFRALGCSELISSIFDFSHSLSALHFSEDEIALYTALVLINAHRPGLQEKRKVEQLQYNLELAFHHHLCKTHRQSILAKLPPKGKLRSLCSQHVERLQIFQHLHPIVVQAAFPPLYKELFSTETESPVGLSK
Chain of Vitamin D3 receptor (Homo sapiens) (P11473 whole entry, looked up): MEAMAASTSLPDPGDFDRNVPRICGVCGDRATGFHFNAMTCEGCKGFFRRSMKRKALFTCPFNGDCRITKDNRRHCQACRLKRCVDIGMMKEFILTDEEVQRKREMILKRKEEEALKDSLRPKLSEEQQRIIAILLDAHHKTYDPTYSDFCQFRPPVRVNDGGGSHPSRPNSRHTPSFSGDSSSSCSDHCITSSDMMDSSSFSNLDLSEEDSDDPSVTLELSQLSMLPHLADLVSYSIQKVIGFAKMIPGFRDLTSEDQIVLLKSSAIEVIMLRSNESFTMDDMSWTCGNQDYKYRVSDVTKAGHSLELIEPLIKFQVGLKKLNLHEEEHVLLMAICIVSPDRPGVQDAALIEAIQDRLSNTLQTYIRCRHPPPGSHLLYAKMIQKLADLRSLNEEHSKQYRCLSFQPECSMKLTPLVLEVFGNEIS
Chain of Peroxisome proliferator-activated receptor gamma (Homo sapiens) (P37231 whole entry, looked up): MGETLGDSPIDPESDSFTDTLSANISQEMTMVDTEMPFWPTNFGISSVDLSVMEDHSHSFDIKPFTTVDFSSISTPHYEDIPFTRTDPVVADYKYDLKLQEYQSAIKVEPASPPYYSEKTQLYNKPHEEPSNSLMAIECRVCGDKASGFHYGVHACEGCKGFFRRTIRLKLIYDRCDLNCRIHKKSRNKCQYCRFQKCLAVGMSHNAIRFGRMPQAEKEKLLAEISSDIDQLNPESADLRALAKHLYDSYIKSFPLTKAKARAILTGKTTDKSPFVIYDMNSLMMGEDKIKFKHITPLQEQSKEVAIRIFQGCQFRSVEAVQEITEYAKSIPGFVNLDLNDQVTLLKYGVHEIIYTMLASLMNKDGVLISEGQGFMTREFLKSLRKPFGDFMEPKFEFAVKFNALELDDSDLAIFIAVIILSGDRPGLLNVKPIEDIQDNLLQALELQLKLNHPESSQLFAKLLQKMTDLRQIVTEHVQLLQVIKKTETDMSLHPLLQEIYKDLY
Chain of Thyroid hormone receptor beta (Homo sapiens) (P10828 whole entry, looked up): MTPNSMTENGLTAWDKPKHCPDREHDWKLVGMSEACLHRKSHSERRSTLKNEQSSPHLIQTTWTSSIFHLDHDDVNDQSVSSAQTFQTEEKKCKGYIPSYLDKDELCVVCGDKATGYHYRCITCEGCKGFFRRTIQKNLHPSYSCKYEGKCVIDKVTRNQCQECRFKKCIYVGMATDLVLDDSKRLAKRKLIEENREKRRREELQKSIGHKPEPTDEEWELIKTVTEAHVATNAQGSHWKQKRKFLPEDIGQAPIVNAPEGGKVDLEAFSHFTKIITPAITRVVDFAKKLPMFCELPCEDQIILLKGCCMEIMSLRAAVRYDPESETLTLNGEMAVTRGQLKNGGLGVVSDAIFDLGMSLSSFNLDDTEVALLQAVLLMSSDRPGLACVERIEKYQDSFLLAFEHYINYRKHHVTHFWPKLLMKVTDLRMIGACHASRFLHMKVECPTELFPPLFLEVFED
Chain of Retinoic acid receptor RXR-alpha (Homo sapiens) (P19793 whole entry, looked up): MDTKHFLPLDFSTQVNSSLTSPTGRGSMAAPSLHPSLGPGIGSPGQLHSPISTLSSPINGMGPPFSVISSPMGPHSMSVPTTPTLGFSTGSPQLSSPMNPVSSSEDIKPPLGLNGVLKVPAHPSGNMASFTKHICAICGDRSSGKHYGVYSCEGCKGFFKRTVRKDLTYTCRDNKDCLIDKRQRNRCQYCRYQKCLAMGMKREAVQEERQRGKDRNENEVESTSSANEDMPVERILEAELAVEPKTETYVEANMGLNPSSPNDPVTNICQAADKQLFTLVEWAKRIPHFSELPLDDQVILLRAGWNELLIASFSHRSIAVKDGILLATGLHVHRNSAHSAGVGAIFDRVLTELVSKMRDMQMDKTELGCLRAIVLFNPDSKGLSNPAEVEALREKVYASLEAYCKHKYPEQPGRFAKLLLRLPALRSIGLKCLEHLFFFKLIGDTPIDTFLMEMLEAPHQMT

| Compound | Potency [1] | Potency [2] | Potency [3] | Potency [4] | outcome [5] | outcome [6] | outcome [7] | max response [8] | outcome [9] | outcome [10] | activity change % (negative = inhibition) [11] | Potency [12] | activation [13] | Potency [14] | Potency [15] | max response [16] | Potency [17] | outcome [18] | activation [19] | Potency [20] |
| --- | --- | --- | --- | --- | --- | --- | --- | --- | --- | --- | --- | --- | --- | --- | --- | --- | --- | --- | --- | --- |
| Nc1ccc(S(=O)(=O)O)cc1 | inactive | inactive | inactive | inactive | inactive | inactive | inactive | 8.69% and -7.04% | inactive | inactive | -11.7% (inactive) and 17.4% (inactive) | inactive | 3.7% (inactive) and 3.55% (inactive) | inactive | inactive | -3.61% (inactive) and -1.3% (inactive) |  |  |  |  |
| CC1(C)CC(N=C=O)CC(C)(CN=C=O)C1 (stereo not drawn) |  |  | inactive | inactive | inactive | inactive | inactive | 0.0281% and -13.4% | inactive | inactive | 2.27% (inactive) and 3.24% (inactive) | inactive | 0.263% (inactive) and 0.482% (inactive) | inactive | inactive | 1.05% (inactive) and -0.823% (inactive) | inactive | inactive |  |  |
| Cc1ccc([N+](=O)[O-])cc1N |  | inactive | inactive | inactive | inactive | inactive | inactive | -6.56% and -2.61% | inactive | inactive | 15.7% (inactive) and 9.17% (inactive) |  | -1.56% (inactive) and -5% (inactive) | inactive | inactive | 0.691% (inactive) and 2.27% (inactive) | inactive | inactive |  |  |
| Clc1cc(Cl)c(Cl)c(Cl)c1Cl |  | inactive | inactive | inactive |  | inactive | inactive | -1.44% and -10.6% | inactive | inactive | 4.53% (inactive) and 17.6% (inactive) | inactive | -3.68% (inactive) and 2.1% (inactive) | inactive | inactive | 0.274% (inactive) and 3.7% (inactive) | inactive | inactive | -4.89% (inactive) and 1.1% (inactive) | inactive |
| CCCCC(CC)CN (stereo not drawn) | inactive | inactive | inactive | inactive | inactive | inactive | inactive | -5.69% and -12.2% | inactive | inactive | 20% (inactive) and -6.26% (inactive) | inactive | -5.5% (inactive) and 1.33% (inactive) | inactive | inactive | 1.98% (inactive) and 0.48% (inactive) | inactive | inactive | -3.51% (inactive) and -4.52% (inactive) | inactive |
| OCCNCCO | inactive | inactive | inactive | inactive |  | inactive | inactive | -28.3% and -18.3% | inactive |  |  |  |  | inactive | inactive |  |  | inactive | -6.89% (inactive) and -4.55% (inactive) | inactive |
| c1ccc2c(c1)[nH]c1ccccc12 | inactive | inactive | inactive | inactive | inactive |  |  | 2.28% and -6.27% | inactive | inactive | 1.02% (inactive) and -10.3% (inactive) | inactive | 0.0697% (inactive) and -3.97% (inactive) |  |  | -0.192% (inactive) and 1.32% (inactive) |  | inactive | -0.462% (inactive) and 14.4% (inactive) | inactive |
| CCO[Si](CCCN)(OCC)OCC | inactive | inactive | inactive | inactive | inactive | inactive | inactive | 12.6% and -3.12% | inactive |  |  | inactive | -1.64% (inactive) and -2.02% (inactive) | inactive | inactive | -3.96% (inactive) and 0.794% (inactive) | inactive | inactive | 5.03% (inactive) and 9.33% (inactive) | inactive |
| C1OCOCO1 | inactive | inactive |  |  | inactive |  |  | -5.21% | inactive | inactive | 5.08% (inactive) | inactive | -3.32% (inactive) | inactive | inactive | -2.23% (inactive) | inactive | inactive | 3.41% (inactive) | inactive |
| c1ccc2c(c1)c1cccc3ccc4cccc2c4c31 | inactive | inactive | inactive | inactive |  | inactive |  | -17% and -12.4% | inactive |  | 6.13% (inactive) and -3.87% (inactive) |  | 8.13% (inactive) and 3.99% (inactive) | inactive |  | 4.91% (inactive) and -2.4% (inactive) | inactive | inactive | 2.22% (inactive) and -5.73% (inactive) | inactive |
